# Measurements reported in PubChem BioAssay (Tox21).
# Where “and” joins values, the source holds several entries; their conditions need not be identical. Equal entries are not always repeated. Records with an inconclusive call do not appear. Unmarked numbers belong to inactive results. Calls of active or inactive are those of the source. Calls come from the whole dose curve; as a rule, active = well fitted cell-killing curve with a large enough effect in the repeat runs; inconclusive = weak or mixed curves, or effect the other way; inactive = flat fitted curve, though single readings scatter.
# Assay: cAMP Responsive Elements (CRE) small molecule antagonists, cell-based qHTS assay: qHTS cell viability counter screen (AID 2060913); note: nearly all actives have a fitted effect of over 40% in size
# Conditions: CRE-bla HEK293T viability, CellTiter-Glo luminescence, 5 h; series mostly up to 92.4 µM; viability change, negative = cytotoxic: at the top concentration
# Method in brief: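 CRE-bla HEK293T cells were seeded in assay medium with 10% dialyzed FBS, incubated 18 hrs at 37 C, then exposed to compounds plus 0.25 uM final NKH477 for 3 hrs. Viability was read by CellTiter-Glo luminescence after 30 min, in the same wells.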
# % is set by controls: 0 for no effect and ±100 for the full control effect; potency is the fitted concentration of half-maximal effect.
Structure (SMILES),"viability change, negative = cytotoxic",Potency
CNC(=O)O/N=C(\C)C(C)S(C)(=O)=O (stereo not given),-13.7% [at 872 µM],
CCOP(=S)(Oc1cnc(C(C)(C)C)nc1)OC(C)C (stereo not given),-9.73%,
CN(C)C(=S)[S-].CN(C)C(=S)[S-].[Cu+2],,13.2 µM (active)
Nc1c(Cl)c(Cl)c(Cl)c(Cl)c1Cl,-4.03%,
CC(C)(C)OOC(C)(C)C,,inactive
O=[N+]([O-])/C=C/c1ccccc1,-10.6%,
CCN(CCO)CCn1c(Cc2ccccc2)nc2c1c(=O)n(C)c(=O)n2C,-1.53% [at 42.5 µM],
CCC[CH2][Sn]([Cl])([CH2]CCC)[CH2]CCC,,3.86 µM (active) and 7.7 µM (active)
O=C1NCN(c2ccccc2)C12CCN(CCCOc1ccc(F)cc1)CC2,-1.23% [at 42.5 µM],
O=[N+]([O-])c1ccc(Cl)c(Cl)c1Cl,1.98%,
CC[C@H]1C[C@@H]2C[C@H]3c4[nH]c5ccc(OC)cc5c4CCN(C2)[C@@H]13,-2.75%,
c1ccc(OCC2CO2)cc1 (stereo not given),-1.24%,
Cc1cccc(OP(=O)(Oc2cccc(C)c2)Oc2cccc(C)c2)c1,-1.48%,
O=[N+]([O-])c1ccc(Oc2ccc(C(F)(F)F)cc2[N+](=O)[O-])cc1,-11.9%,
c1ccc2nc(N3CCNCC3)ccc2c1,6.84% [at 42.5 µM],
CC(C)(c1cc(Cl)c(O)c(Cl)c1)c1cc(Cl)c(O)c(Cl)c1,,inactive
O=C(O)C(F)(F)C(F)(F)C(F)(F)C(F)(F)C(F)(F)C(F)(F)F,6.64%,
CC(Cl)C(C)Cl (stereo not given),7.8%,
CCNS(=O)(=O)C(F)(F)C(F)(F)C(F)(F)C(F)(F)C(F)(F)C(F)(F)C(F)(F)C(F)(F)F,8.62%,
Nc1ccc(-c2ccc(N)c(N)c2)cc1N,,inactive

Structure (SMILES),"viability change, negative = cytotoxic",Potency
CC(=O)C1CCOC1=O (stereo not given),,inactive
C=C(C)C(=O)OCC1CO1 (stereo not given),,inactive
COC(=O)N(C(=O)N1CO[C@@]2(C(=O)OC)Cc3cc(Cl)ccc3C2=N1)c1ccc(OC(F)(F)F)cc1,-16.1%,
CC(N)=S,7.49%,
Cc1ccc(N)c(C)c1,,inactive
O=c1[nH]c2ccccc2n1CCCN1CCC(n2c(=O)[nH]c3cc(Cl)ccc32)CC1,-13.5% [at 42.5 µM],
Clc1ccc(C(c2ccccc2Cl)C(Cl)(Cl)Cl)cc1 (stereo not given),-19.3%,
COc1ccc([N+](=O)[O-])cc1O,-7.08% [at 42.5 µM],
COc1cc(OC)c(OC)cc1C=O,4.09%,
Oc1cc(Cl)c(Cl)cc1Cl,,inactive
O.O.O.O.O.O.O.O=S(=O)([O-])[O-].[Co+2],15.2%,
CCCCCCCCCC(=O)O[C@H]1CC[C@H]2[C@@H]3CCC4=CC(=O)CC[C@@H]4[C@H]3CC[C@]12C,1.26% [at 42.5 µM],
CC(Cc1ccc(C(C)(C)C)cc1)CN1C[C@@H](C)O[C@@H](C)C1 (stereo not given in full),-5.46%,
C[C@]12C/C(=C/O)C(=O)C[C@@H]1CC[C@@H]1[C@@H]2CC[C@@]2(C)[C@H]1CC[C@]2(C)O,-9.26% [at 42.5 µM],
COc1ccc(OC)c(C=O)c1,12%,
C=CC(=O)OCCN(C)C,2.59%,
O=C(O)c1ccccc1C(=O)Nc1cccc2ccccc12,2.86%,
NS(=O)(=O)C(F)(F)C(F)(F)C(F)(F)C(F)(F)C(F)(F)C(F)(F)C(F)(F)C(F)(F)F,-4.78%,
CN(C)CCN(C)C,-4.28%,
CS(=O)(=O)c1ccc(C(=O)C2C(=O)CCCC2=O)c([N+](=O)[O-])c1,2.04%,
